Reference: PubChem BioAssay (NCI)
About 83,000 compounds went through this panel and 20% of them were active in at least one assay; those are over-represented in the sample as a whole.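 Percent growth is the endpoint: 0 to 100 indicates growth inhibition (40 means 60% inhibition), 0 means no net growth, and negative values indicate cell death.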 Values without a mark were called inactive. The source made the active and inactive calls. The calls were made as follows: active = growth percent below 10; inactive = the rest.

Assays:
Assay in all cases: NCI-60 one-dose screen, 48 h (100 = growth as untreated, 0 = no growth, -100 = all killed)
Details in all cases: 10 µM unless noted
[1] = test system: DU-145 prostate
[2] = test system: K-562 leukemia
[3] = test system: MALME-3M melanoma
[4] = test system: MDA-MB-231 breast
[5] = test system: RXF 393 renal
[6] = test system: SF-268 CNS
[7] = test system: SF-295 CNS
[8] = test system: SF-539 CNS
[9] = test system: UACC-257 melanoma
[10] = test system: M14 melanoma

## CCOC(=O)c1nnn(-c2no[n+]([O-])c2-c2ccc(OC)cc2)c1COc1cccc2cccnc12
[1]
  growth: 11.8%
[2]
  growth: 11.9%
[3]
  growth: 68.6%
[4]
  growth: 17%
[5]
  growth: 22.5%
[6]
  growth: 21.8%
[7]
  growth: 33.4%
[8]
  growth: -3.16% (active)
[9]
  growth: 59.1%
[10]
  growth: 12.4%

## Cn1cc(-c2csc(-c3cn(CCCN4CCOCC4)c4ccc(F)cc34)n2)c2cccnc21
[1]
  growth: 80.3%
[2]
  growth: 0.484% (active)
[3]
  growth: 87.4%
[4]
  growth: 25.1%
[5]
  growth: 36.1%
[6]
  growth: 66.6%
[7]
  growth: 11.2%
[8]
  growth: 57.6%
[9]
  growth: 78.5%
[10]
  growth: 46.2%

## c1ccc2cc(Cn3cc(CSc4nc5ccccc5s4)nn3)ccc2c1
[1]
  growth: 109%
[2]
  growth: 97.4%
[3]
  growth: 97.7%
[4]
  growth: 89.3%
[5]
  growth: 98.3%
[6]
  growth: 95.8%
[7]
  growth: 96.5%
[8]
  growth: 95.3%
[9]
  growth: 99.9%
[10]
  growth: 99.4%

## Fc1cc2[nH]ncc2c2c3c(c(-c4cn[nH]c4C(F)(F)F)nc12)CCCC3
[1]
  growth: 5.47% (active)
[2]
  growth: -34.5% (active)
[3]
  growth: 10.5%
[4]
  growth: 7.95% (active)
[5]
  growth: -56.2% (active)
[6]
  growth: 0.494% (active)
[7]
  growth: 5.61% (active)
[8]
  growth: -66.9% (active)
[9]
  growth: 2.49% (active)
[10]
  growth: -2.16% (active)

## CC(C)CCC[C@@H](C)[C@H]1CC[C@H]2[C@@H]3CC=C4c5sc(Nc6cc(C(F)(F)F)cc(C(F)(F)F)c6)nc5CC[C@]4(C)[C@H]3CC[C@]12C
[1]
  growth: 104%
[2]
  growth: 101%
[3]
  growth: 94.8%
[4]
  growth: 108%
[5]
  growth: 107%
[6]
  growth: 101%
[7]
  growth: 104%
[8]
  growth: 98%
[9]
  growth: 99.2%
[10]
  growth: 98.6%

## O=S(=O)(Nc1cc(Sc2nc3ccccc3s2)c(O)c2ccccc12)c1ccc2ccccc2c1
[1]
  growth: 101%
[2]
  growth: -35.7% (active)
[3]
  growth: 102%
[4]
  growth: 71.1%
[5]
  growth: 104%
[6]
  growth: 95.4%
[7]
  growth: 87.7%
[8]
  growth: 106%
[9]
  growth: 99.8%
[10]
  growth: 109%

## COCCn1cc(-c2nc(-c3c[nH]c4ncccc34)cs2)c2ccccc21
[1]
  growth: 85.5%
[2]
  growth: 28.5%
[3]
  growth: 97.8%
[4]
  growth: 22.5%
[5]
  growth: 51.6%
[6]
  growth: 63.9%
[7]
  growth: 68.8%
[8]
  growth: 68.4%
[9]
  growth: 87.3%
[10]
  growth: 68.6%

## CCOC(=O)CNC1=C(Cl)C(=O)N(Cc2ccc(Cl)cc2)C1=O
[1]
  growth: 113%
[2]
  growth: 106%
[3]
  growth: 93.9%
[4]
  growth: 104%
[5]
  growth: 120%
[6]
  growth: 98.5%
[7]
  growth: 108%
[8]
  growth: 90.6%
[9]
  growth: 106%
[10]
  growth: 105%

## O=C1CCC(C(=O)N/N=C/c2cc(F)ccc2F)N1 (stereo not given)
[1]
  growth: 110%
[2]
  growth: 97.1%
[3]
  growth: 95.1%
[4]
  growth: 111%
[5]
  growth: 108%
[6]
  growth: 97.2%
[7]
  growth: 99.5%
[8]
  growth: 101%
[9]
  growth: 103%
[10]
  growth: 104%

## COc1ccc(/C=N/NC(=O)Cn2c(-c3ccc(S(C)(=O)=O)cc3)nc3ccccc32)cc1
[1]
  growth: 111%
[2]
  growth: 98.9%
[3]
  growth: 89%
[4]
  growth: 95.8%
[5]
  growth: 104%
[6]
  growth: 102%
[7]
  growth: 93.1%
[8]
  growth: 96.4%
[9]
  growth: 112%
[10]
  growth: 92.1%

## CCN(CC)CCOc1ccc2c(-c3ccccc3)c(-c3ccc(OC)cc3)c(=O)oc2c1
[1]
  growth: 95.6%
[2]
  growth: 25%
[3]
  growth: 83%
[4]
  growth: 67.3%
[5]
  growth: 50.9%
[6]
  growth: 89.8%
[7]
  growth: 62.9%
[8]
  growth: 58.7%
[9]
  growth: 18.1%
[10]
  growth: -7.02% (active)

## CCOC(=O)C#Cc1c(C(=O)OCC)nnn1[C@@H]1O[C@H](COC)[C@@H](OC)[C@H]1OC
[1]
  growth: 92.6%
[2]
  growth: 9.33% (active)
[3]
  growth: 25.8%
[4]
  growth: 107%
[5]
  growth: 14%
[6]
  growth: 106%
[7]
  growth: 95.1%
[8]
  growth: 84.7%
[9]
  growth: 59.3%
[10]
  growth: 61.8%

## CCOC(=O)c1c(C)nc2ccccc2c1/C=C/c1ccc(F)cc1
[1]
  growth: 89.6%
[2]
  growth: 50%
[3]
  growth: 98.7%
[4]
  growth: 75.9%
[5]
  growth: 101%
[6]
  growth: 85.2%
[7]
  growth: 67.7%
[8]
  growth: 81%
[9]
  growth: 83%
[10]
  growth: 86.5%

## Cc1ccc2nc(-c3ccc(C(=O)N/N=C/c4ccc([N+](=O)[O-])cc4)cc3)[nH]c2c1
[1]
  growth: 103%
[2]
  growth: 101%
[3]
  growth: 92.2%
[4]
  growth: 97.3%
[5]
  growth: 104%
[6]
  growth: 101%
[7]
  growth: 111%
[8]
  growth: 97.5%
[9]
  growth: 108%
[10]
  growth: 102%

## CCn1cc(C(=O)N/N=C/c2cccc(F)c2)c(=O)c2cc(F)c(N3CCNC(C)C3)c(F)c21 (stereo not given)
[1]
  growth: -87.5% (active)
[2]
  growth: -52.1% (active)
[3]
  growth: -67.4% (active)
[4]
  growth: -49.6% (active)
[5]
  growth: -21.6% (active)
[6]
  growth: 39.4%
[7]
  growth: 75.7%
[8]
  growth: -4.61% (active)
[9]
  growth: 89%
[10]
  growth: -7.07% (active)

## Cc1ccc(-c2csc(NC(=O)CSc3nc(N)cc(N)n3)n2)cc1
[1]
  growth: 77.2%
[2]
  growth: 20.1%
[3]
  growth: 57.9%
[4]
  growth: 67.5%
[5]
  growth: 92.1%
[6]
  growth: 73.6%
[7]
  growth: 50.2%
[8]
  growth: 76.9%
[9]
  growth: 79.9%
[10]
  growth: 67.8%

## CCCCCCCCn1ccc2cc(NC(=O)CN3CCN(c4cc(C)nc(Cl)n4)CC3)ccc21
[1]
  growth: 93.8%
[2]
  growth: 63.1%
[3]
  growth: 95.3%
[4]
  growth: 94.8%
[5]
  growth: 69.2%
[6]
  growth: 90.3%
[7]
  growth: 83.7%
[8]
  growth: 92.8%
[9]
  growth: 92.8%
[10]
  growth: 89.4%

## S=c1ccnc[nH]1
[1]
  growth: 116%
[2]
  growth: 113%
[3]
  growth: 123%
[4]
  growth: 115%
[5]
  growth: 128%
[6]
  growth: 113%
[7]
  growth: 115%
[8]
  growth: 100%
[9]
  growth: 105%
[10]
  growth: 96.6%

## CNCC[C@H](Oc1cccc2ccccc12)c1cccs1
[1]
  growth: 115%
[2]
  growth: 54.7%
[3]
  growth: 113%
[4]
  growth: 7.37% (active)
[5]
  growth: 72.3%
[6]
  growth: 88.2%
[7]
  growth: 94.1%
[8]
  growth: 97.5%
[9]
  growth: 90.1%
[10]
  growth: 104%

## Clc1ccc(-c2cc(-c3ccccc3)nc(N3CCN(CCCNc4ccnc5cc(Cl)ccc45)CC3)n2)cc1
[1]
  growth: 19.2%
[2]
  growth: -14.7% (active)
[3]
  growth: -32.8% (active)
[4]
  growth: -51.7% (active)
[5]
  growth: -60.5% (active)
[6]
  growth: 13.5%
[7]
  growth: 39.6%
[8]
  growth: -65.7% (active)
[9]
  growth: 39.2%
[10]
  growth: -51.8% (active)

## COc1cc2c(c(OC)c1OC)CCC(c1cccc(C(=O)Nc3ccc(Br)cc3)c1)O2 (stereo not given)
[1]
  growth: 71%
[2]
  growth: 40.4%
[3]
  growth: 72.3%
[4]
  growth: 17%
[5]
  growth: 75%
[6]
  growth: 76.6%
[7]
  growth: 56.5%
[8]
  growth: 76.6%
[9]
  growth: 75.6%
[10]
  growth: 70.5%

## O=C(c1c[nH]c2ccccc12)c1n[nH]c(=S)n1-c1ccc([N+](=O)[O-])cc1
[1]
  growth: 109%
[2]
  growth: 83.3%
[3]
  growth: 106%
[4]
  growth: 91.3%
[5]
  growth: 102%
[6]
  growth: 95.4%
[7]
  growth: 104%
[8]
  growth: 94.1%
[9]
  growth: 99%
[10]
  growth: 95.9%

## COC(=O)[C@@]1(C)CC[C@]2(C)CC[C@]3(C)C4=CC=C5C(=CC(=O)C(O)=C5C)[C@]4(C)[C@@H](O)C[C@@]3(C)[C@@H]2C1
[1]
  growth: 21.3%
[2]
  growth: 8.3% (active)
[3]
  growth: 7.58% (active)
[4]
  growth: -0.344% (active)
[5]
  growth: -35.1% (active)
[6]
  growth: 62.5%
[7]
  growth: 74.8%
[8]
  growth: -8.84% (active)
[9]
  growth: 32%
[10]
  growth: 7.16% (active)

## O=C1NC(=O)C(c2coc3cc(Br)ccc23)=C1c1c[nH]c2ccccc12
[1]
  growth: 65.1%
[2]
  growth: 11.5%
[3]
  growth: 66.2%
[4]
  growth: 59.4%
[5]
  growth: 75.3%
[6]
  growth: 43.1%
[7]
  growth: 71.1%
[8]
  growth: 64.7%
[9]
  growth: 72%
[10]
  growth: 31.5%

## CCOC(=O)CC[C@H](NC(=O)c1ccc(N(C)Cc2cnc3nc(N)nc(N)c3n2)c2ccccc12)C(=O)OCC
[1]
  growth: 28.3%
[2]
  growth: 18.8%
[3]
  growth: 62.1%
[4]
  growth: 59.4%
[5]
  growth: 48.7%
[6]
  growth: 32.9%
[7]
  growth: 24.3%
[8]
  growth: 26.1%
[9]
  growth: 25.3%
[10]
  growth: 23%

## O=C(C[C@]1(O)C(=O)Nc2ccc(Br)cc21)c1ccco1
[1]
  growth: 106%
[2]
  growth: 93.8%
[3]
  growth: 84.1%
[4]
  growth: 98.6%
[5]
  growth: 108%
[6]
  growth: 88.5%
[7]
  growth: 103%
[8]
  growth: 104%
[9]
  growth: 101%
[10]
  growth: 99.1%

## Cc1ccc(OCCOCCOCCOCCOCCOc2ccc(C)n(O)c2=S)c(=S)n1O
[1]
  growth: 17.3%
[2]
  growth: 14.5%
[3]
  growth: 16.5%
[4]
  growth: 29.8%
[5]
  growth: 40.6%
[6]
  growth: 12.5%
[7]
  growth: 16.8%
[8]
  growth: 1.52% (active)
[9]
  growth: -3.93% (active)
[10]
  growth: -4.25% (active)
